PubChem BioAssay (NCATS)
Inconclusive results are not listed. Calls of active or inactive are those of the source. Calls follow the shape of the dose curve; as a rule, active = well fitted activation curve with a large enough effect; inconclusive = small, poorly fitted or top-dose-only effect; inactive = no such curve, though single readings can be large or run the other way.

target: Cellular tumor antigen p53 (Homo sapiens) (UniProt P04637); assay: Primary qHTS for small molecule compounds that upregulate eGFP-tagged delta133p53alpha (in N-terminal) cells. (AID 2060322); details: NCI-H358 eGFP-delta133p53alpha fluorescence, 24 h; activation: stronger effect = higher value; also: nearly all actives have a fitted effect of over 75% in size;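 as to activation: series mostly up to about 56 µM; 0% = DMSO vehicle and 100% = reference activator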
Sequence (P04637 whole entry, looked up): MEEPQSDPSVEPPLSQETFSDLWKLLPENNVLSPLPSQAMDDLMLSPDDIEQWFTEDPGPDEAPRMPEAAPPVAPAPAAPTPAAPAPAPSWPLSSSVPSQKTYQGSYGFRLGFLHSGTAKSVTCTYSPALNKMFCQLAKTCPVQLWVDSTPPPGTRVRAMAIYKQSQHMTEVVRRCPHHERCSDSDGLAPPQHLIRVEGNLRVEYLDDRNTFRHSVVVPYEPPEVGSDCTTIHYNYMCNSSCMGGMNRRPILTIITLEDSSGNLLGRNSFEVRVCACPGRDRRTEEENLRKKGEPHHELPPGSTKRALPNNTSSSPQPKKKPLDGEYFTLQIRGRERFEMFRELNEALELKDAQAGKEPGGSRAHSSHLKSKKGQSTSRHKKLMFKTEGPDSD
Summary of the method: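 NCI-H358 cells pre-induced 24 h with 10 ng/ml doxycycline to express N-terminal eGFP-delta133p53alpha, then dosed 24 h at 37C without doxycycline; fixed, Hoechst-stained, GFP intensity by laser scanning cytometry, normalized to DMSO (0%) and 57.5 uM 5-azacytidine (100%).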
Potency is read from the fitted curve at half-maximal effect.

Structure (SMILES)	activation	Potency
C[C@]12CC[C@H]3[C@@H](CCC4=CC(=O)CC[C@@]43C)[C@@H]1CC[C@@H]2C(=O)CO	-5.86% (inactive)	–
C[C@@H](O)[C@H]1C(=O)N2C(C(=O)O)=C([C@H]3CCCO3)S[C@H]12	-8.47% (inactive)	–
OC(CCN1CCCCC1)(c1ccccc1)c1ccccc1	1.69% (inactive)	–
C[C@H]1C[C@H](O)c2ccsc2S1(=O)=O	-26.6% (inactive)	–
CC(C)=CCC/C(C)=C/CC/C(C)=C/C(=O)OCC(=O)[C@@]1(O)CC[C@H]2[C@@H]3CCC4=CC(=O)C=C[C@]4(C)[C@H]3[C@@H](O)C[C@@]21C	-21.8% (inactive)	–
Clc1ccccc1-c1nc(-c2ccncc2)no1	11.7% (inactive)	–
COC(=O)[C@]12CCC(C)(C)C[C@@H]1[C@@H]1C(=O)C=C3[C@@]4(C)C=C(C#N)C(=O)C(C)(C)[C@@H]4CC[C@@]3(C)[C@]1(C)CC2	–	10.9 µM (active)
CCCCCC(C)N (stereo not given)	28.8% (inactive)	–
C[C@H](N)[C@H](O)c1cccc(O)c1	-7.53% (inactive)	–
CN1CCN(C2=Nc3ccccc3Sc3ccc(Cl)cc32)CC1	15.3% (inactive)	–
O=C(Oc1ccccc1C(=O)O)c1ccccc1O	-5.02% (inactive)	–
CC(=O)N[C@@H](CCC(N)=O)C(=O)O	-8.37% (inactive)	–
Nc1nnnn1-c1ccccc1	29.9% (inactive)	–
CCN(CC)CC(=O)Nc1c(C)cccc1C(=O)OC	-9.21% (inactive)	–
CC=CC[C@@H](C)C(=O)[C@H]1C(=O)N[C@@H](C(C)C)C(=O)N(C)CC(=O)N(C)[C@@H](CC(C)C)C(=O)N[C@@H](C(C)C)C(=O)N(C)[C@@H](CC(C)C)C(=O)N[C@@H](C)C(=O)N[C@H](C)C(=O)N(C)[C@@H](CC(C)C)C(=O)N(C)[C@@H](CC(C)C)C(=O)N(C)[C@@H](C(C)C)C(=O)N1C	34.2% (inactive)	–
